The nature of assay [1]: APR_HepG2_NuclearSize_72hr: Apredica 72-hour HepG2 Assay for Nuclear Size (AID 2282925). As to conditions: high-content imaging, actives raise or lower the signal. In a few lines: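 HepG2 cells were exposed to compounds at ten concentrations from 0.39 to 200 uM (duplicate, 0.5% DMSO final) for 72 hr. After fixation in 3.7% formaldehyde, nuclei were stained with Hoechst 33342 (2 ug/mL) and imaged at 20x.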

Assay [2] is described as follows: ATG_CRE_CIS: Attagene CIS-FACTORIAL HepG2 Assay for human cAMP Responsive Element (CRE) binding protein 3 (AID 2282926). The settings on record: HepG2 CRE cis-reporter, Attagene multiplexed mRNA; actives raise or lower the signal. An outline of the steps:
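Transfected HepG2 were treated for 24 hours, then RNA was extracted and reporter cDNA amplified with sequence-specific primers. Labelled fragments were separated by capillary electrophoresis, and the CRE signal was fitted bidirectionally with DMSO as baseline.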

Assay [3] concerns the target CCAAT/enhancer-binding protein beta (Homo sapiens) (UniProt P17676). The assay is described as follows: ATG_C_EBP_CIS: Attagene CIS-FACTORIAL HepG2 Assay for human CCAAT/Enhancer Binding Protein (C/EBP) beta (AID 2282927). The settings on record: HepG2 Attagene cis-factorial transcription factor reporter; actives raise or lower the signal. An outline of the steps:
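Following a 24 h incubation with test chemical, transfected HepG2 cells yielded RNA whose reporter transcripts were quantified by RT-PCR and fluorescent capillary electrophoresis, with DMSO serving as baseline for bidirectional fitting.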

Assay [4] is described as follows: ATG_CMV_CIS: Attagene CIS-FACTORIAL HepG2 Assay for human CMV (Internal Marker) (AID 2282928).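 Further: endpoint acts as a background internal control marker rather than a target.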 The settings on record: HepG2 CMV promoter reporter, transcription factor profiling; actives raise or lower the signal. In a few lines:
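Cell system: HepG2, transiently transfected multiple reporter units under cis promoters. Exposure: 24 h. Detection: RT-PCR, FAM labeling, HpaI digestion, capillary electrophoresis. Analysis: bidirectional, DMSO baseline.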

Assay [5] is described as follows: ATG_DR4_LXR_CIS: Attagene CIS-FACTORIAL HepG2 Assay for human Liver X Receptor (LXR), DR4 submotif (AID 2282929). The settings on record: HepG2 Attagene DR4 cis-reporter, mRNA transcription; actives raise or lower the signal. In a few lines:
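HepG2, transient MRTU transfection, cis-element (DR4) promoter; 24 h compound exposure; total RNA → oligo(dT) RT → PCR → 6-FAM primer extension → HpaI cut → CE. Gain/loss vs DMSO, bidirectional fit.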

Assay [6] has as its target Aryl hydrocarbon receptor (Homo sapiens) (UniProt P35869). Description: ATG_Ahr_CIS: Attagene CIS-FACTORIAL HepG2 Assay for human Aryl Hydrocarbon Receptor (Ahr) (AID 2282930). The settings on record: HepG2 AhR cis-factorial reporter transcription; actives raise or lower the signal. In a few lines: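 Values derive from bidirectional fitting against DMSO negative control. Underlying signal: cis-element reporter mRNA in transiently transfected HepG2, harvested 24 h post-dose and measured by RT-PCR plus capillary electrophoresis.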

Assay [7] in a line: ATG_AP_1_CIS: Attagene CIS-FACTORIAL HepG2 Assay for human Activator Protein 1 (AP-1) (AID 2282931). The settings on record: HepG2 Attagene cis-factorial AP-1 reporter mRNA; actives raise or lower the signal. An outline of the steps: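 Transient MRTU transfection of HepG2 → 24 h chemical treatment → RNA isolation, RT-PCR, 6-FAM labelling, HpaI digest → capillary electrophoresis. Fit: bidirectional, DMSO negative control.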

A short description of assay [8]: ATG_BRE_CIS: Attagene CIS-FACTORIAL HepG2 Assay for human Bone Morphogenetic Protein (BMP) Response Element (BRE) (AID 2282933). As to conditions: HepG2 BMP response element reporter, Attagene transcription factor profiling; actives raise or lower the signal. An outline of the steps: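 After a 24 h chemical treatment, transiently transfected HepG2 cells were lysed for RNA; reporter transcripts were quantified by fluorescent RT-PCR and capillary electrophoresis, normalised to DMSO.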

In assay [9] the target is Retinoic acid receptor alpha (Homo sapiens) (UniProt P10276). The assay is described as follows: ATG_DR5_RAR_CIS: Attagene CIS-FACTORIAL HepG2 Assay for human Retinoic Acid Receptor Alpha (RARE), DR5 submotif (AID 2282934).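 On AC50: reporter responds to endogenous RAR alpha beta and gamma in HepG2 not RARA alone.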 As to conditions: HepG2 Attagene cis-factorial RARE DR5 reporter, mRNA; actives raise or lower the signal. In a few lines:
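Endpoint fitted in both directions relative to DMSO as negative control. It reflects DR5 cis-element reporter mRNA induction in transiently transfected HepG2 cells, measured 24 h after dosing through RT-PCR and fluorescent capillary electrophoresis.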

Assay [10] addresses Transcription factor E2F1 (Homo sapiens) (UniProt Q01094). Description: ATG_E2F_CIS: Attagene CIS-FACTORIAL HepG2 Assay for human E2F Transcription Factor 1 (AID 2282935). As to conditions: HepG2 Attagene cis-reporter, E2F reporter RNA transcripts; actives raise or lower the signal. An outline of the steps:
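HepG2 cells transiently transfected with multiplexed cis-element reporter units, dosed for 24 h. Reporter mRNA measured by RT-PCR, 6-FAM primer-extension labeling, HpaI digestion and capillary electrophoresis; bidirectional fit versus DMSO baseline.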

The nature of assay [11]: ATG_E_Box_CIS: Attagene CIS-FACTORIAL HepG2 Assay for human Enhancer Box (E-box) (AID 2282936). The settings on record: HepG2 E-box cis-reporter transcription, actives raise or lower the signal. An outline of the steps:
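HepG2 cells transiently transfected with multiplexed cis-element reporter units sensing endogenous transcription factor activity; 24 h compound exposure. Reporter mRNA measured by RT-PCR, 6-FAM primer extension, HpaI digestion and capillary electrophoresis; bidirectional fit versus DMSO.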

Assay [12] is described as follows: ATG_M_61_CIS: Attagene CIS-FACTORIAL HepG2 Assay for M61 Transcription Factor (Internal Marker) (AID 2282937). The settings on record: HepG2 Attagene CIS-FACTORIAL M61 internal marker reporter; actives raise or lower the signal. In a few lines: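 Human liver HepG2, transient MRTU transfection (cis promoter elements), 24 h compound. Total RNA → oligo(dT) RT → PCR → FAM label → HpaI → CE. Internal background marker; bidirectional fitting, DMSO = baseline.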

The nature of assay [13]: ATG_EGR_CIS: Attagene CIS-FACTORIAL HepG2 Assay for human Early Growth Response 1 (EGR1) (AID 2282938). The settings on record: HepG2 Attagene CIS-FACTORIAL EGR reporter mRNA; actives raise or lower the signal. In a few lines: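 Transient transfection of human HepG2 with multiple cis-regulated reporter units, chemical exposure 24 h, total RNA isolated. Reverse transcription, PCR, fluorescent labelling and capillary electrophoresis quantify reporter transcripts; activity fitted bidirectionally against DMSO.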

Assay [14] in a line: ATG_ERE_CIS: Attagene CIS-FACTORIAL HepG2 Assay for Estrogen Response Element (ERE) (AID 2282940). The settings on record: HepG2 ERE cis-reporter, Attagene RNA transcript; actives raise or lower the signal. An outline of the steps:
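Measuring endogenous transcription factor output, the assay doses transfected HepG2 cells for 24 hours and quantifies reporter transcripts by fluorescent RT-PCR and capillary electrophoresis, with DMSO as baseline.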

Assay [15] in a line: ATG_Ets_CIS: Attagene CIS-FACTORIAL HepG2 Assay for human Erythroblast Transformation Specific (ETS) (AID 2282941). As to conditions: HepG2 ETS cis-reporter transcription, actives raise or lower the signal. In a few lines:
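After transient cis-reporter transfection, HepG2 cells receive test chemical for 24 h. Reporter mRNA levels, measured by RT-PCR and capillary electrophoresis fluorescence, are analysed bidirectionally relative to the DMSO baseline.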

Assay [16] has as its target Hepatocyte nuclear factor 3-beta (Homo sapiens) (UniProt Q9Y261). The assay is described as follows: ATG_FoxA2_CIS: Attagene CIS-FACTORIAL HepG2 Assay for human Forkhead box A2 (FOXA2) (AID 2282942). The settings on record: HepG2 cis-reporter transcription factor activity, 24 h; actives raise or lower the signal. In a few lines: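 Transient MRTU transfection of HepG2 liver cells; 24 h treatment; total RNA → oligo(dT) RT → PCR → FAM primer extension → HpaI cut → CE. Bidirectional fit vs DMSO.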

The nature of assay [17]: ATG_FoxO_CIS: Attagene CIS-FACTORIAL HepG2 Assay for human Forkhead box O (FoxO) (AID 2282943). As to conditions: HepG2 Attagene cis-reporter, FoxO element, mRNA; actives raise or lower the signal. An outline of the steps: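 Values reflect reporter mRNA induction or loss in HepG2 cells 24 h post-dosing, fitted bidirectionally with DMSO as negative control and baseline. Detection used RT-PCR and fluorescence capillary electrophoresis.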

Assay [18] is described as follows: ATG_GATA_CIS: Attagene CIS-FACTORIAL HepG2 Assay for human GATA Binding Protein (AID 2282944). As to conditions: HepG2 GATA cis-element reporter, Attagene multiplex mRNA; actives raise or lower the signal. In a few lines: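 Measures endogenous transcription factor-driven reporter mRNA in HepG2 cells transiently carrying cis-regulated constructs. 24 h dosing; RNA via oligo(dT) reverse transcription, PCR, HpaI digestion, capillary electrophoresis; fitted relative to DMSO.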

Assay [19] can be described thus: ATG_AP_2_CIS: Attagene CIS-FACTORIAL HepG2 Assay for human Activator Protein 2 (AP-2) (AID 2282932). As to conditions: HepG2 AP-2 cis-reporter, Attagene transcription factor profiling; actives raise or lower the signal. In a few lines: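 HepG2 cells were transiently transfected with multiple cis-promoter reporter transcription units and dosed for 24 h. Reporter mRNA was measured by RT-PCR with capillary electrophoresis fluorescence; bidirectional fits relative to DMSO baseline.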

Assay [20] in a line: ATG_M_19_CIS: Attagene CIS-FACTORIAL HepG2 Assay for M19 Transcription Factor (Internal Marker) (AID 2282939). The settings on record: HepG2 Attagene CIS-FACTORIAL M19 internal marker reporter; actives raise or lower the signal. An outline of the steps:
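In this multiplexed cell assay, transiently transfected HepG2 reporter units report endogenous transcription-factor activity; after 24 hours of treatment, labelled reporter cDNA fragments are quantified by capillary electrophoresis and fitted bidirectionally against DMSO.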

Active and inactive are the calls of the source. How the source made its calls: active means hit-call score of the fitted dose curve at least 0.9, where 1 is the maximum; inactive means score below 0.9.

Hepatocyte nuclear factor 3-beta (Homo sapiens), sequence (Q9Y261 whole entry, looked up): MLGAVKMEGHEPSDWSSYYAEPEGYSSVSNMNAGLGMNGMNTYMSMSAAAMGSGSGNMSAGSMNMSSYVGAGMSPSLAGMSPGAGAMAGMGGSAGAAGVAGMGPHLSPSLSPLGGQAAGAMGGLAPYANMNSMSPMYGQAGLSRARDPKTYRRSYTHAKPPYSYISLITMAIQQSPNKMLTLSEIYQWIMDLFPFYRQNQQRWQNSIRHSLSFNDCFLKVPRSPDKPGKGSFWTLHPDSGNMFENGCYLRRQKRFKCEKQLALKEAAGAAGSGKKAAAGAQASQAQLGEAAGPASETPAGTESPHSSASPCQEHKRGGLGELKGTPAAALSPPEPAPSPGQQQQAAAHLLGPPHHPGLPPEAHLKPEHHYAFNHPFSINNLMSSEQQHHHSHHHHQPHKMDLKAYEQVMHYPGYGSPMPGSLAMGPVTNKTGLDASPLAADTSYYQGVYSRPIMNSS
Aryl hydrocarbon receptor (Homo sapiens), sequence (P35869 whole entry, looked up): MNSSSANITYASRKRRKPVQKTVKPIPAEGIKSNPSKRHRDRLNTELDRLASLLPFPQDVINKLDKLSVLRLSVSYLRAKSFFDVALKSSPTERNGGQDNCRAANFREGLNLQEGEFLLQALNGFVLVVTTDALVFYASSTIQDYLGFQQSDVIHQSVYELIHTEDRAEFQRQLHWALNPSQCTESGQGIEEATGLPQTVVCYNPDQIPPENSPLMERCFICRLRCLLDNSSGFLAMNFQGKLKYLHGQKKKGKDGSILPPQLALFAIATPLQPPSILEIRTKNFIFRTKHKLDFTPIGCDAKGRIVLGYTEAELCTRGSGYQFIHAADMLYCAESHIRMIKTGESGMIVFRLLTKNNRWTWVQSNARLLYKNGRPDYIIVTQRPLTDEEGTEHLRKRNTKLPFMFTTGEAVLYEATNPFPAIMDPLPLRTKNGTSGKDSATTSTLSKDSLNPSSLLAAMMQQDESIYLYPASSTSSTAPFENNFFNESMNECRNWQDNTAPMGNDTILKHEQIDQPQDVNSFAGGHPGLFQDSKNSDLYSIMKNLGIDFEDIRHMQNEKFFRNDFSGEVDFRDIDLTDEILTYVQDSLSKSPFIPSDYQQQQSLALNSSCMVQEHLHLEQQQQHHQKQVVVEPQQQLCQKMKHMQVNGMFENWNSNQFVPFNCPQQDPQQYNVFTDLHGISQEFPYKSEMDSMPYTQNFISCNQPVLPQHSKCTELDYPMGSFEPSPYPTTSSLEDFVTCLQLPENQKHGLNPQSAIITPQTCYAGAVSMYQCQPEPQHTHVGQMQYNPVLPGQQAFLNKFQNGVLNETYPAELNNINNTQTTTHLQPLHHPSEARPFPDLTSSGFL
Transcription factor E2F1 (Homo sapiens), sequence (Q01094 whole entry, looked up): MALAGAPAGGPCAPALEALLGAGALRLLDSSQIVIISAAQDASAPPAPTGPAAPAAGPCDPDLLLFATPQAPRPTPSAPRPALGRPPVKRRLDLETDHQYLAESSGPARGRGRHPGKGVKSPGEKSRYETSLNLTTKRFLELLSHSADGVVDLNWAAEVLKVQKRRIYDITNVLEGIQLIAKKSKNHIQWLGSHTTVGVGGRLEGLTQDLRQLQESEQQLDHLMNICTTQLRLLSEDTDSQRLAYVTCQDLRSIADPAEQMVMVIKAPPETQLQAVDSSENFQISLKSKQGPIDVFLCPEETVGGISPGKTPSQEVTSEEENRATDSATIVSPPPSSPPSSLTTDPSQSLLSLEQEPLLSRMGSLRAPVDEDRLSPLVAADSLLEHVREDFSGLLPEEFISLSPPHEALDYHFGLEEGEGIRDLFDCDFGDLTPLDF
Retinoic acid receptor alpha (Homo sapiens), sequence (P10276 whole entry, looked up): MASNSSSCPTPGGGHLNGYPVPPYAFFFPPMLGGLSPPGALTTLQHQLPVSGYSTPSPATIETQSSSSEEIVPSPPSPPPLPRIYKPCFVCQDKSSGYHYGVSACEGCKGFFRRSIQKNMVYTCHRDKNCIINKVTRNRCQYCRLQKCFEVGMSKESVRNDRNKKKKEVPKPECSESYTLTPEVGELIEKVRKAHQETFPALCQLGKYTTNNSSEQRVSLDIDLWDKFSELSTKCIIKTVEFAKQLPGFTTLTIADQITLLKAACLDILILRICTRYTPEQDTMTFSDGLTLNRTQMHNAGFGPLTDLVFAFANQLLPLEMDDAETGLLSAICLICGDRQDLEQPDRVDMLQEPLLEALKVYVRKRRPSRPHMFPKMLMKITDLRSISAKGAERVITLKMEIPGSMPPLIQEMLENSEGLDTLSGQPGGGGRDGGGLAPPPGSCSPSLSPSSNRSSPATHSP
CCAAT/enhancer-binding protein beta (Homo sapiens), sequence (P17676 whole entry, looked up): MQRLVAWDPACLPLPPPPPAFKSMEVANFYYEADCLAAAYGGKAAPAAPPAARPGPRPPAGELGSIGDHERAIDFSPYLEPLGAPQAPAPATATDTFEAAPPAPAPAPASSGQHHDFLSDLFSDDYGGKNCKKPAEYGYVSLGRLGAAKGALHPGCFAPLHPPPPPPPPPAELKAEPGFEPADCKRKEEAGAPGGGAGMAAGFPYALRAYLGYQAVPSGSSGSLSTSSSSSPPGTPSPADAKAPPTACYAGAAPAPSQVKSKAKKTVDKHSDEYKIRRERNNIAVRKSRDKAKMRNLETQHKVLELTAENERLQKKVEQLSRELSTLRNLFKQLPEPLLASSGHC

For the compound `CC[C@H](C)[C@@H](C(=O)O)n1sc2ccccc2c1=O`, the call in assay [1], in [2], in assay [3], in [4], in assay [5] and in assay [6] was inactive. Moreover, the outcome in assay [7], in assay [8], in assay [9], in assay [10], in assay [11] and in assay [12] was inactive. Also, the compound was classed as inactive in assay [13], in assay [14], in assay [15], in [16], in [17] and in assay [18].
Regarding `COCC(C)O` (configuration not stated), the compound was called inactive in assay [1], in assay [2], in assay [3], in assay [4], in assay [5] and in assay [6]. Besides, the outcome in assay [7], in [19], in assay [8], in assay [10], in [11] and in [12] was inactive. Further, the result in assay [13], in assay [14], in [16], in assay [17] and in assay [18] was inactive.
Take `COCC(C)OCC(C)O` (configuration not stated): the outcome in assay [1], in [2], in assay [3], in assay [4], in [5] and in assay [6] was inactive. The outcome in assay [7], in [8], in assay [9], in [10], in assay [11] and in assay [12] was inactive. In addition, the outcome in assay [13], in assay [20], in assay [14], in [16], in assay [17] and in assay [18] was inactive.
For the compound `NCC(F)(F)C(F)(F)C(F)(F)C(F)(F)C(F)(F)C(F)(F)C(F)(F)F`, the result in assay [2], in [3], in assay [4], in assay [5], in assay [6] and in [7] was inactive. Further, the compound was called inactive in assay [8], in assay [9], in assay [10], in [11], in assay [12] and in [13]. The compound was called inactive in [20], in [14], in assay [16], in assay [17] and in assay [18].
Consider `Cc1cc(CCN2CCN(c3nsc4ccccc34)CC2)cc2c1NC(=O)CC2(C)C`, for which the call in [1], in [2], in assay [4], in assay [6], in assay [8] and in assay [10] was inactive. Besides, the result in assay [11], in assay [12], in [14], in [15], in [16] and in [17] was inactive. The compound was classed as inactive in assay [18]. Also, the AC50 is 7.43 µM (active) in assay [3]; 2.82 µM (active) in [5]; 3.21 µM (active) in [7]; 3.74 µM (active) in [9]; 4.06 µM (active) in [13].
For `Cc1oc(-c2ccccc2)nc1CCOc1ccc(C[C@H](Nc2ccccc2C(=O)c2ccccc2)C(=O)O)cc1`, the compound was classed as inactive in assay [1], in assay [2], in [3], in assay [4], in [5] and in assay [6]. The outcome in [7], in [9], in assay [10], in assay [11], in assay [12] and in [16] was inactive. Besides, the compound was called inactive in assay [17] and in assay [18]. Besides, the AC50 in assay [8] was 11 µM (active); in assay [13], 17.1 µM (active); in assay [14], 0.000523 µM (active).
With `CCCCCCCC(=O)O`, the outcome in [1], in assay [2], in assay [3], in [4], in assay [5] and in [6] was inactive. Also, the compound was called inactive in assay [7], in assay [8], in [10], in [11], in assay [12] and in assay [13]. Besides, the compound was classed as inactive in [20], in assay [14], in [16], in assay [17] and in assay [18].

In general, AC50 refers to the midpoint of the concentration-response curve, whichever way the signal moves.

The values are drawn from PubChem BioAssay (EPA / NIEHS).
